Reference: PubChem BioAssay
Values joined by “and” are separate entries in the source; they are usually repeats but may differ in a detail not shown here. Equal entries are not always repeated. Active and inactive are the calls of the source.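 How the source made its calls, unless noted: active means compounds whose cell count with miR-34 switched on is under 0.7 times the count with it off; inactive means the rest.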

Columns and labels:
[1] = viability loss with induced miR-34 in A549 – imaging, A549 dox-inducible miR-34, nuclei and caspase counts, primary screen (AID 1347080); conditions: A549 miR-34 inducible, Hoechst nuclei count, 48 h; further: test concentration not given here
[2] = MELAS cybrid and Rieske KO viability enhancers – cell-based, MELAS cybrids, Rieske KO mouse fibroblasts, CellTiter-Glo, primary screen (AID 1508586;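 active means mean z-score across replicates of 1.96 or higher in either the MELAS or the Rieske mutant cell line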;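 further: test concentration not given here; z relative to plate mean and SD of compound and empty wells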); conditions: low glucose
[3] = galactose survival enhancers in mitochondrial complex I cybrids – cell-based, galactose medium, ATP luminescence, primary screen (AID 1645843;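 active means z-score of at least 1.8 in each of two replicates, scored against plate mean and spread of sample wells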;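 further: positive z means more ATP and so rescue of galactose-driven cybrid death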); conditions: complex I mutant cybrid cells, 72 h, stronger effect = higher value
[4] = stronger effect = lower value, cell number ratio, induced over uninduced
[5] = measured here: relative caspase fold change +Dox/-Dox
[6] = measured here: total cells with miR-34 induction, stronger effect = lower value
[7] = measured here: total cells without miR-34 induction
[8] = MELAS cybrid survival, CellTiter-Glo 48 h, stronger effect = higher value
[9] = Rieske KO mouse fibroblast survival, CellTiter-Glo 72 h

| SMILES | fold change [1, 4] | fold change [1, 5] | cell count [1, 6] | cell count [1, 7] | z-score [2, 8] | z-score [2, 9] | z-score [3] |
| --- | --- | --- | --- | --- | --- | --- | --- |
| CN1CCN(NC(=S)Nc2ccc(S(N)(=O)=O)cc2)CC1 | 0.87 (inactive) | 0.82 | 8440 | 9700 | -0.739 (inactive) | 0.101 | 0.425 (inactive) |
| O=C(OC1Cc2c(O)cc(O)cc2OC1c1cc(O)c(O)c(O)c1)c1cc(O)c(O)c(O)c1 (centres undefined) | 0.855 (inactive) and 0.924 (inactive) | 1.5 and 0.635 | 9030 and 8300 | 10600 and 8990 | -0.179 (inactive) | -0.151 | -1.44 (inactive) |
| O=c1[nH]cnc2sc3c(c12)CCCC3 | 0.885 (inactive) | 0.876 | 8460 | 9560 | -0.212 (inactive) | 0.0845 | 0.635 (inactive) |
| O=c1ccc2ccccc2[nH]1 | 0.871 (inactive) | 0.441 | 8280 | 9510 | 1.28 (inactive) | 0.0217 | 0.98 (inactive) |
| CCn1cc(CNC(=O)Nc2nnc(C(C)(C)C)s2)cn1 | 0.886 (inactive) | 2.1 | 8600 | 9710 | 0.641 (inactive) | -0.73 | -0.6 (inactive) |
| CN(C)CCOc1ccc(C(=C(CCCl)c2ccccc2)c2ccccc2)cc1 | 0.778 (inactive) and 1.03 (inactive) | 1.46 and 0.374 | 3730 and 7050 | 4790 and 6850 | -0.446 (inactive) | -0.000629 | -1.88 (inactive) |
| Cc1cccc(-n2cnc3cc(N)ccc32)c1 | 0.889 (inactive) | 1.07 | 8160 | 9170 | 1.59 (inactive) | 0.221 | 0.94 (inactive) |
| Cc1nsc(NC(=O)N2CCCC(C)(O)C2)n1 (centres undefined) | 0.901 (inactive) | 0.878 | 9190 | 10200 | -0.195 (inactive) | -0.423 | -0.565 (inactive) |
| CN(Cc1noc(C2CCCC2)n1)C(=O)c1nc(=O)[nH]c2ccccc12 | 0.914 (inactive) | 1.01 | 8520 | 9320 | -0.339 (inactive) | 0.124 | -0.525 (inactive) |
| O=c1cc(-c2ccccc2)oc2ccccc12 | 0.858 (inactive) | 0.735 | 7170 | 8370 | 2.28 (active) | 0.116 | 1.36 (inactive) |
| Cc1c(Br)c(=O)oc2c(Br)c(O)ccc12 | 0.86 (inactive) | 0.806 | 8490 | 9870 | 0.723 (inactive) | -0.168 | -0.145 (inactive) |
| COC(=O)CN1CCN(c2ncnc3sccc23)C(C)C1=O (centres undefined) | 0.854 (inactive) | 1.54 | 7880 | 9220 | 0.221 (inactive) | 0.142 | -0.055 (inactive) |
| Cc1ccc(-c2noc([C@@]34CC[C@@](C)(C(=O)O3)C4(C)C)n2)cc1Cl | 0.896 (inactive) | 1.34 | 8140 | 9090 | -0.00199 (inactive) | -1.05 | -0.54 (inactive) |
| O=C(Nc1ccc(I)cc1)NC1CCCCC1 | 0.864 (inactive) | 0.498 | 7960 | 9220 | 0.185 (inactive) | -0.338 | 1.05 (inactive) |
| CNCc1ccccc1-c1cccs1 | 0.861 (inactive) | 0.648 | 8130 | 9440 | -0.43 (inactive) | -0.443 | 0.065 (inactive) |
| NC(=O)c1ccccc1-c1cccc2ccccc12 | 0.84 (inactive) | 1.62 | 7950 | 9470 | -0.37 (inactive) | 0.135 | -0.38 (inactive) |
| O=C(O)CN(CCO)CCO | 0.873 (inactive) | 0.542 | 8460 | 9690 | -0.0565 (inactive) | -0.265 | 0.37 (inactive) |
| NS(=O)(=O)c1ccc(C(=O)NCc2ccccc2)cc1 | 0.871 (inactive) | 0.5 | 8310 | 9540 | 0.51 (inactive) | -0.575 | 0.795 (inactive) |
| O=C(O)CCCc1nc(-c2cccc([N+](=O)[O-])c2)no1 | 0.855 (inactive) | 0.356 | 7990 | 9350 | 1.15 (inactive) | -0.0224 | 0.71 (inactive) |
| O=C(O)c1ccc(O)cc1O | 0.891 (inactive) | 0.246 | 8740 | 9810 | -0.11 (inactive) | -0.1 | 0.565 (inactive) |
| CNc1nc(-c2cccc(OC)c2)ncc1F | 0.868 (inactive) | 1.04 | 8700 | 10000 | 0.0888 (inactive) | -0.0676 | -0.485 (inactive) |
| CC(C)C(N)C(=O)OCCOCn1cnc2c(=O)[nH]c(N)nc21 (centres undefined) | 0.946 (inactive) and 0.861 (inactive) | 1.94 and 0.803 | 9720 and 8030 | 10300 and 9320 | -0.311 (inactive) | 0.593 | 0.365 (inactive) |
| COc1ccc(C(=O)O)cc1 | 0.947 (inactive) | 0.667 | 9110 | 9620 | -0.37 (inactive) | -0.0461 | -0.635 (inactive) |
| Cc1cc(C(=O)N2CCc3[nH]nc(COc4ccccc4)c3C2)c(C)o1 | 0.899 (inactive) | 1.21 | 8460 | 9410 | -0.0896 (inactive) | -0.219 | -0.42 (inactive) |

| SMILES | fold change [1, 4] | fold change [1, 5] | cell count [1, 6] | cell count [1, 7] | z-score [2, 8] | z-score [2, 9] | z-score [3] |
| --- | --- | --- | --- | --- | --- | --- | --- |
| O=C(Nc1n[nH]c(Cc2ccccc2)n1)N1CCN(c2ncncn2)CC1 | 0.914 (inactive) | 1.11 | 9380 | 10300 | 0.379 | 4.03 | 0.44 (inactive) |
| Cn1c(=O)c2c(nc(N3CCNCC3)n2Cc2ccccc2)n(C)c1=O | 0.839 (inactive) | 0.525 | 7900 | 9410 | -1.69 (inactive) | -0.314 | 0.525 (inactive) |
| NCc1ccc(-c2cccs2)cc1 | 0.89 (inactive) | 0.746 | 8580 | 9650 | -0.349 (inactive) | -0.59 | 0.51 (inactive) |
| O=[N+]([O-])c1ccc2[nH]ncc2c1 | 0.885 (inactive) | 0.558 | 8690 | 9820 | 0.727 (inactive) | -0.415 | -0.195 (inactive) |
| CC(=O)Nc1nc2c(s1)C(=O)NCCC2 | 0.907 (inactive) | 0.479 | 8770 | 9670 | 0.0141 (inactive) | -0.403 | 0.685 (inactive) |
| O=C(O)c1ccc(-c2cc(Cl)ccc2Cl)o1 | 0.874 (inactive) | 0.439 | 8600 | 9840 | -0.277 (inactive) | 0.0393 | 0.44 (inactive) |
| COc1ccc2[nH]cc(CCC(=O)O)c2c1 | 0.879 (inactive) | 0.282 | 8310 | 9460 | 0.323 (inactive) | -0.35 | 0.275 (inactive) |
| O=C(O)c1ccc(-c2ccc(F)cc2)cc1 | 0.935 (inactive) | 1.32 | 7840 | 8390 | -0.835 (inactive) | -0.109 | 0.26 (inactive) |
| O=C1CN(c2ccc(C(F)(F)F)cn2)CCN1Cc1ccc2c(c1)OCO2 | 0.887 (inactive) | 1.52 | 8410 | 9480 | 0.169 (inactive) | -0.106 | 2.96 (active) |
| CC[C@H](C)C(=O)O[C@H]1C[C@H](O)C=C2C=C[C@H](C)[C@H](CC[C@@H]3C[C@@H](O)CC(=O)O3)[C@H]21 | 0.872 (inactive) | 2.14 | 9300 | 10700 | 0.0534 (inactive) | -0.0126 | 0.555 (inactive) |
| COc1ccc(-n2cccn2)c(-c2nnc3ccccn23)c1 | 0.89 (inactive) | 0.706 | 8500 | 9550 | -0.172 (inactive) | -0.541 | -0.55 (inactive) |
| COc1ccccc1C(=O)N1CCC(n2cc(-c3ccccn3)nn2)CC1 | 0.917 (inactive) | 1.29 | 8760 | 9560 | 0.129 (inactive) | -0.319 | -0.23 (inactive) |
| Nc1nc(Nc2cccc(Cl)c2)sc1C(=O)c1ccc(F)cc1 | 0.868 (inactive) | 0.635 | 7020 | 8090 | 1.64 (inactive) | 0.109 | -2.28 (inactive) |
| CC(C)(N)c1cn(C2CCN(c3nc(N)nc4nc[nH]c34)CC2)nn1 | 0.945 (inactive) | 0.882 | 9180 | 9720 | 1.11 (inactive) | -0.203 | -0.545 (inactive) |
| Cc1ccc(-c2ncnc3scc(C)c23)c2cccnc12 | 0.907 (inactive) | 1.31 | 8040 | 8860 | -0.0169 (inactive) | -0.263 | -0.425 (inactive) |
| O=C1CC(c2ccc(O)cc2)Oc2cc(O)ccc21 (centres undefined) | 0.9 (inactive) | 0.718 | 8540 | 9500 | 0.67 (inactive) | -0.313 | 0.305 (inactive) |
| OCCCc1cn(CC2CCN(c3ncnc4nc[nH]c34)CC2)nn1 | 0.959 (inactive) | 1.9 | 8820 | 9200 | 0.238 (inactive) | -0.383 | -0.565 (inactive) |
| Nc1cccc(-c2cccc(OCc3ccccc3)c2)n1 | 0.803 (inactive) | 1.74 | 7230 | 9010 | -0.19 (inactive) | -0.156 | -0.555 (inactive) |
| CC(C)c1nc(CN(C)C(=O)NC(C(=O)NC(Cc2ccccc2)CC(O)C(Cc2ccccc2)NC(=O)OCc2cncs2)C(C)C)cs1 (centres undefined) | 0.948 (inactive) and 0.95 (inactive) | 1.44 and 0.946 | 7230 and 6000 | 7630 and 6320 | -0.434 (inactive) | 0.643 | -0.03 (inactive) |
| O=C(O)CCCNC(=O)NC1CCCCC1 | 0.89 (inactive) | 0.215 | 8970 | 10100 | 0.354 (inactive) | -0.267 | 0.455 (inactive) |
| C[C@H](NC(=O)c1cnc(-c2ccccc2)[nH]1)c1ccccc1 | 0.876 (inactive) | 2.24 | 7380 | 8420 | 0.341 (inactive) | -0.103 | -0.6 (inactive) |
| O=S(=O)(O)CCCN1CCOCC1 | 0.928 (inactive) | 0.665 | 8750 | 9420 | 0.595 (inactive) | -0.353 | 0.105 (inactive) |
| CCOc1cc(CC(=O)NC(CC(C)C)c2ccccc2N2CCCCC2)ccc1C(=O)O (centres undefined) | 0.993 (inactive) and 0.919 (inactive) | 2 and 0.721 | 8780 and 7660 | 8840 and 8340 | -0.382 (inactive) | 0.561 | 1.65 (inactive) |
